{"source": "PubChem BioAssay AID2551", "about": "(National Center for Advancing Translational Sciences (NCATS), 2010)", "note": "In all, about 310,000 compounds went through this assay and about 17,000 (5.5%) were called active. Inconclusive results (about 11%) are left out. The full list was thinned out, with actives kept by preference. Values without a mark were called inactive. Calls follow the shape of the dose curve; as a rule, active = well fitted inhibition curve with a large enough effect; inconclusive = small, poorly fitted or top-dose-only effect, or effect the other way; inactive = no such curve, though single readings can be large or run the other way. % is scaled to controls: 0 for no effect and ±100 for the full control effect; potency is read from the fitted curve at half-maximal effect.", "data": [{"biological_target": "Nuclear receptor ROR-gamma (Mus musculus) (UniProt P51450)", "sequence (P51450 whole entry, looked up, the tested form may be a part)": "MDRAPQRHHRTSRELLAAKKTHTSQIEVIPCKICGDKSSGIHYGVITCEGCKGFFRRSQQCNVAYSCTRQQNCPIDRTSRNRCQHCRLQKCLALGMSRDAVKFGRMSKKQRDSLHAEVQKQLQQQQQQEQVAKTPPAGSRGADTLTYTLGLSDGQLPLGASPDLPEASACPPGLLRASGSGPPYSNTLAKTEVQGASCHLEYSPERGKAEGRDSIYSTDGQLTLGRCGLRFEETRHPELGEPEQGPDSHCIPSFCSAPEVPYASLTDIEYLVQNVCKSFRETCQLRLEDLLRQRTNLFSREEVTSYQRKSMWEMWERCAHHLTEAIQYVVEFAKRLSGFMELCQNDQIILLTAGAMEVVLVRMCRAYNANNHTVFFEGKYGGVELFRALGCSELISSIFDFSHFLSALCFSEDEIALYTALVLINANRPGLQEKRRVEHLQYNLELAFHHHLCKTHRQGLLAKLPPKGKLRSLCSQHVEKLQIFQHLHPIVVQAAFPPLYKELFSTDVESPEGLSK", "assay": "qHTS for inhibitors of ROR gamma transcriptional activity; also: nearly all actives have a fitted effect of over 60% in size", "conditions": "Drosophila S2 Gal4-RORgamma UAS-luciferase reporter, 20 h; series mostly up to 53.6 µM; activity change, negative = inhibition: at the top concentration", "in_short": "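Using a luciferase readout, inhibitors were identified by reduced reporter activity in Drosophila cells coexpressing a copper-inducible Gal4–ROR gamma fusion and UAS-driven Photinus luciferase, incubated 20 hr after 700 uM copper sulfate.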", "units": {"activity change, negative = inhibition": "%"}, "values": [{"smiles": "O=C1COc2ccc(S(=O)(=O)NCCc3ccc(Cl)cc3)cc2N1", "activity change, negative = inhibition": -15.2}, {"smiles": "Fc1cc(F)c2nc(Nc3nc4c(F)cccc4s3)sc2c1", "Potency": "3.98 µM (active)"}, {"smiles": "COc1ccc(CC(=O)NCC(=O)N/N=C/c2cc(Br)ccc2OC)cc1", "Potency": "10 µM (active)"}, {"smiles": "CCN(C(=O)CN1C(=O)/C(=C/c2ccc(F)cc2)SC1=S)C1CCS(=O)(=O)C1", "note": "(stereo not drawn)", "activity change, negative = inhibition": -12.7}, {"smiles": "Cc1nc(COc2cc3oc(=O)cc(C)c3cc2Cl)cs1", "activity change, negative = inhibition": -0.324}, {"smiles": "Cc1c(C(=O)NCC(c2ccco2)N2CCCC2)oc2ccc(Cl)cc12", "note": "(stereo not drawn)", "activity change, negative = inhibition": 8.17}, {"smiles": "CC(=O)N1CCCc2cc(S(=O)(=O)N3CCCC(C(=O)NCc4ccc(Cl)cc4)C3)ccc21", "note": "(stereo not drawn)", "activity change, negative = inhibition": 9.44}, {"smiles": "CCOC(=O)C1C(c2ccc(O)cc2)NC(=O)NC1(O)C(F)(F)F", "note": "(stereo not drawn)", "activity change, negative = inhibition": 1.82}, {"smiles": "Cc1ccc(S(=O)(=O)N2CCCC(C(=O)N3CCN(C)CC3)C2)cc1", "note": "(stereo not drawn)", "activity change, negative = inhibition": -10.6}, {"smiles": "Cc1ccc(OCCOc2cccc(/C=N/NC(N)=O)c2)cc1", "activity change, negative = inhibition": -0.897}, {"smiles": "CCOc1ccc(-c2n[nH]c(C)c2-c2ccccn2)c(O)c1", "Potency": "17.8 µM (active)"}, {"smiles": "CCOC(=O)C(=O)Nc1nc(-c2ccccc2)c(CC)s1", "activity change, negative = inhibition": -31.4}, {"smiles": "O=C1CSC(=S)N1c1ccc(O)cc1", "Potency": "12.6 µM (active)"}, {"smiles": "C=C1CCN(C(CC(C)C)C(=O)N2CCOCC2)S(=O)(=O)c2ccccc21", "note": "(stereo not drawn)", "activity change, negative = inhibition": 7.59}, {"smiles": "Oc1c(Cl)cc(Cl)c(Cl)c1Cc1c(O)c(Cl)cc(Cl)c1Cl", "Potency": "5.62 µM (active)"}, {"smiles": "Cc1ccc(N2CCN(c3ccc([N+](=O)[O-])cn3)CC2)c(C)c1", "activity change, negative = inhibition": -2.68}, {"smiles": "CCOc1c(CNCc2ccc(C(=O)O)cc2)cccc1OC", "activity change, negative = inhibition": 3.95}, {"smiles": "Cc1c(NC(=O)Nc2cccc([N+](=O)[O-])c2)c(=O)n(-c2ccccc2)n1C", "activity change, negative = inhibition": -4.92}, {"smiles": "Cc1ccc(-n2ncc(C(=O)NC3CC3)c2C2CCN(C(=O)OC(C)(C)C)CC2)c(C)c1", "activity change, negative = inhibition": 0.982}, {"smiles": "COc1ccc(C(=O)Nc2ccccc2C(=O)N2CCN(c3ccccc3)CC2)cc1", "activity change, negative = inhibition": 13}, {"smiles": "Cc1cc(NC(=O)[C@H](C)NC(=O)c2ccco2)ccc1Br", "activity change, negative = inhibition": 2.23}, {"smiles": "CC(C)[C@@H](C(=O)O)N(Cc1cccc(CN([C@H](C(=O)O)C(C)C)S(C)(=O)=O)c1)S(C)(=O)=O", "activity change, negative = inhibition": 0.567}, {"smiles": "Cc1ccc(-c2cc(C(=O)NN)n[nH]2)o1", "activity change, negative = inhibition": -32.5}, {"smiles": "CCOCc1nnc(NC(=O)CSc2ccc(C)cc2)s1", "activity change, negative = inhibition": -40.7}, {"smiles": "NS(=O)(=O)c1ccccc1NC(=O)c1c(O)c2ccccc2[nH]c1=O", "activity change, negative = inhibition": -12}, {"smiles": "CCN(CC)CCCNC(=O)c1cc2c(=O)[nH]c3ccc(C)cc3c2s1", "activity change, negative = inhibition": -11.6}, {"smiles": "CCCCn1c(CN2CCN(CCO)CC2)nc2ccccc21", "activity change, negative = inhibition": -0.635}, {"smiles": "Cc1nn2c3ccccc3nc2n(C)c1=O", "activity change, negative = inhibition": -32}]}]}
